# Screen size: about 310,000 compounds; about 14,000 (4.5%) showed an effect of 50% or more. The effect is printed as a negative number. This excerpt belongs to a sample that is enriched for strong results.
# Target: human ether-à-go-go-related gene (hERG) potassium channel (human, UniProt Q12809)
# Assay: primary screen, population patch clamp on CHO cells stably expressing hERG; higher = less effect of the substance
# 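Note: peak tail current of the secondary pulse compared with the same well before compound.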
# Chain of human ether-à-go-go-related gene (hERG) potassium channel (Q12809 whole entry, looked up): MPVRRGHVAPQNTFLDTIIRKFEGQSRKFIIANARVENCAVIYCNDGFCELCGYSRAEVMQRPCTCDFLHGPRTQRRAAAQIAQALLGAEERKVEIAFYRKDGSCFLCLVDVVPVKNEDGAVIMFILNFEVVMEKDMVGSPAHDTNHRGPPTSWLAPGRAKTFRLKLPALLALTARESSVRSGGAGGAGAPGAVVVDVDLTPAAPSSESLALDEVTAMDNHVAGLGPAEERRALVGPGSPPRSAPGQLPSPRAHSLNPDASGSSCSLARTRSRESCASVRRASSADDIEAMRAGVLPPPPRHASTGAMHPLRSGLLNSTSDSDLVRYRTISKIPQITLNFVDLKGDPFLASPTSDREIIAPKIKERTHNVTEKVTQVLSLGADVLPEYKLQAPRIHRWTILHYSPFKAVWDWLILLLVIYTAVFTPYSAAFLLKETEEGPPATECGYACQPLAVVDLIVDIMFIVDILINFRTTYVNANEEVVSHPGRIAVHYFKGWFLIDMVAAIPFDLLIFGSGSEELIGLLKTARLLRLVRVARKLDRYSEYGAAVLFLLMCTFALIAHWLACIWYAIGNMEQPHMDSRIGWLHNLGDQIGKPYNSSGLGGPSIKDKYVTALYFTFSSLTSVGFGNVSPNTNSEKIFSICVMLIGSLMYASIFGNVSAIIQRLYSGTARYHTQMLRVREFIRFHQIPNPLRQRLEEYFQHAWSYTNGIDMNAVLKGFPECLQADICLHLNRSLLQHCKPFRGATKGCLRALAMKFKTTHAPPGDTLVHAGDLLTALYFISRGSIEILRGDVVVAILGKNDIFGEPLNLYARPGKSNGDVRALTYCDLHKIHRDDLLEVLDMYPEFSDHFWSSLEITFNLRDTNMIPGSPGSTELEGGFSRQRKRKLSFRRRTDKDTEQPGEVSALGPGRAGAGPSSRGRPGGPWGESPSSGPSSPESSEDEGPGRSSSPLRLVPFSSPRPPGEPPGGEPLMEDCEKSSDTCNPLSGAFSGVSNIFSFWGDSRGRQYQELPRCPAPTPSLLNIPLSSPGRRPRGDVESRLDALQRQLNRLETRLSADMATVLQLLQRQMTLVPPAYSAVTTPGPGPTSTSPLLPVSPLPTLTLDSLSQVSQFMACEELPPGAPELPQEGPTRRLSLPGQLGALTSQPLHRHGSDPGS
row,Structure (SMILES),"hERG current change (%, negative = inhibition) at 10uM"
1,C=CCN1C(=O)C(C)(C)Nc2ccccc21,6.7%
2,CCN(Cc1ccccc1)C(=O)CN1C(=O)COc2ccc(S(=O)(=O)NC3CCCC3)cc21,-54.2%
3,COc1cccc(CN(CC(=O)NCc2ccco2)C(=O)CNS(=O)(=O)c2ccccc2)c1,-53.1%
4,O=C(c1ccccc1)N1N=C(c2ccc(F)cc2)CC1(O)C(F)(F)F (stereo not shown),-5.31%
5,CC(C)(C)C(=O)Cn1ncc(N2CCOCC2)c(Cl)c1=O,-71.9%
6,Cc1cnc(C(=O)OCC(=O)Nc2c(Cl)cc(Cl)cc2Cl)cn1,12.7%
7,COc1cccc(NC(=O)Cn2c(=O)n(CCC(=O)NC3CCN(Cc4ccccc4)CC3)c(=O)c3ccccc32)c1,-57.6%
8,Cc1ccc2nc(-c3ccccc3)c(CN3CCN(c4ccccc4F)CC3)n2c1,1.85%
9,COC(=O)C1=NN(c2ccc(OC)cc2)C2C(=O)N(c3ccccc3OC)C(=O)C12 (stereo not shown),10.7%
10,CC(=O)C1=C(O)C(=O)N(c2cccc(Br)c2)C1c1ccc(Br)cc1 (stereo not shown),15.8%
11,Cc1ccc(C)c(N2CCN(C(=O)CCNC(=O)Cn3ccc4ccccc4c3=O)CC2)c1,-3.39%
12,COc1cc(/C=N/Nc2nc(=O)[nH]nc2C)cc(OC)c1O,11.7%
13,CN1CCc2c(sc3c2c(=O)n(-c2ccccc2)c2nnc(SCc4ccc(Cl)cc4)n32)C1,-2.08%
14,O=C(Cn1c(-c2cscn2)nc2ccccc21)Nc1ccc(Cl)cc1,-7.59%
15,Cc1ccccc1NC(=O)COC(=O)c1cccc(S(=O)(=O)N2CCCCC2)c1,-6.55%
16,Cc1ccc(N/N=C(\C#N)C(=N)N2CCCCCC2)cc1,12.7%
17,CC(c1ccco1)N(C(=O)c1ccc(S(=O)(=O)N2CCCCC2)cc1)c1ccccn1 (stereo not shown),-4.75%
18,O=C(CCN1C(=O)/C(=C/c2ccc(F)cc2)SC1=S)NCCCn1ccnc1,-63.6%
19,Oc1ccc2ccccc2c1-c1sc(Nc2ccccc2)n[n+]1-c1ccc(F)cc1.[Cl-],-0.475%
20,C[C@@]12C(=O)N(c3ccc(C(F)(F)F)cc3)C(=O)N1[C@@H]1c3ccccc3OC[C@@H]1[C@H]2c1ccccc1,20%
21,COc1cc(CN2CCN(Cc3cccc(OC)c3OC)CC2)cc(OC)c1,-34.2%
22,O=C(CCN1CCOCC1)c1ccc(Cl)cc1,28.3%

row,Structure (SMILES),"hERG current change (%, negative = inhibition) at 10uM"
1,COc1ccc(S(=O)(=O)NCC2CCCN(Cc3ccccc3C)C2)cc1 (stereo not shown),-12.3%
2,Cl.O=C(c1ccccc1)c1coc2ccc(O)c(CN3CCOCC3)c12,-60.7%
3,CC(CN1CCCCC1)OC(=O)/C=C/c1ccccc1.Cl (stereo not shown),-71%
4,O=C1c2ccccc2-c2c1cccc2C(=O)N1CCCCCC1,0.506%
5,Cc1ccc2[nH]c(=O)c(-c3nc4ccccn4c3NCc3ccco3)cc2c1,-12.3%
6,Cc1ccc(SCC(=O)Nc2ccc(N3CCN(c4ccccc4)CC3)c(F)c2)cc1,10.3%
7,COc1ccc(C(=O)c2c3ccccc3[n+]([O-])n2CCC[NH3+])cc1.O=C([O-])C(F)(F)F,-28.9%
8,Cc1nnc(NC(=O)CC(CN(C)S(=O)(=O)c2ccccc2)c2ccccc2)s1 (stereo not shown),-18.7%
9,CCNc1nc(NCC)nc(SCCOc2ccc(C)cc2)n1,-40.6%
10,CCCCn1c(=S)[nH]c2ccccc2c1=O,13.7%
11,COc1ccccc1N1CCN(C(=O)c2c(-c3c(Cl)cccc3Cl)noc2C)CC1,2.17%
12,Cc1ccc(OCC(O)CN2CC3(C)CC2CC(C)(C)C3)cc1.O=C(O)C(=O)O (stereo not shown),-53.6%
13,O=C(C1CCN(c2ncnc3c2nc2n3CCCCC2)CC1)N1CCN(c2ccccc2F)CC1,-33.1%
14,Cc1n(C)c2cc(Cl)ccc2[n+]1Cc1ccccc1.[I-],-3.49%
15,COc1ccc(S(=O)(=O)NNC(=O)c2sccc2-n2cccc2)cc1,2%
16,O=[N+]([O-])c1cc(S(=O)(=O)NCCN2CCOCC2)ccc1Sc1nnnn1-c1ccccc1,-24.6%
17,COc1ccc2nc(NC(=O)C3CC(=O)N(c4ccccc4)C3)sc2c1 (stereo not shown),-51.7%
18,O=C(NCCN1CCOCC1)/C(=C/c1ccco1)NC(=O)c1ccccc1,-5.48%
19,O=C(N/N=C/c1cccnc1)c1cc2ccccc2cc1O,5.26%
20,Cc1c(NC(=O)CCC2CCCCC2)cc(C(=O)N2CCOCC2)cc1[N+](=O)[O-],-10.2%
21,Cc1cccc(C)c1OCC(O)CN1CCc2ccccc2C1.Cl (stereo not shown),-64.2%
22,COc1ccc(C(CC(=O)O)N2Cc3ccccc3C2=O)cc1 (stereo not shown),14.4%

row,Structure (SMILES),"hERG current change (%, negative = inhibition) at 10uM"
1,O=c1cc(-c2ccc(O)cc2)oc2ccccc12,16.1%
2,O=C(c1ccc2nsnc2c1)N1CCN(c2ccc([N+](=O)[O-])cc2)CC1,-75.5%
3,S=C(c1c[nH]c2ccccc12)N1CCCC1,9.74%
4,c1ccc2c(c1)nnn2-c1ncnc2sc3c(c12)CCCC3,-12.2%
5,CCCN=Cc1c(CCC)[nH]n(-c2nc3ccccc3s2)c1=O,-66.9%
6,COC(=O)c1ccccc1NC(=O)c1ccc2c(c1)OCCO2,1.86%
7,Cc1ccc(C)c2[nH]c(=O)c(CN(CC3CCCO3)C(=O)NC3CCCCC3)cc12 (stereo not shown),-2.81%
8,Cc1cc(C)c(C(=O)CSc2n[nH]c(=O)n2C2CC2)cc1C,-9.54%
9,CCN1CCN(c2ccc(NC(=O)COc3ccc([N+](=O)[O-])cc3)cc2)CC1,-54.3%
10,COCC1CCN(C(=O)c2oc3c(F)cccc3c2C)C1 (stereo not shown),0.639%
11,Cc1cc(C)c2c(CCl)cc(=O)oc2c1,-1.06%
12,Cc1ccc(N2CC(C(=O)Nc3ccc(S(=O)(=O)N4CCCC4)cc3)CC2=O)cc1C (stereo not shown),6.52%
13,Cc1ncc(CN2CCN(Cc3ccc(F)cc3)C(CCO)C2)s1 (stereo not shown),9.56%
14,CN1CCN(c2ccc(NC(=S)NC(=O)/C=C/c3ccco3)cc2)CC1,-7.96%
15,COc1cccc(OC)c1CN1CCCC(C(=O)c2ccccc2SC)C1 (stereo not shown),-72.6%
16,O=C(NNC(=O)C12CC3CC(CC(C3)C1)C2)c1csc(N2CCOCC2)n1,11.3%
17,CC(C)Oc1ccc(S(=O)(=O)N2CCCCC2)cc1NC(=O)C1CSC2(C)CCC(=O)N12 (stereo not shown),-20.9%
18,COc1ccc(-n2nnnc2SCC(=O)Nc2nc3c(s2)CCCC3)cc1,9.26%
19,Nc1ccc2c(c1)nnn2-c1ccccc1,-7.35%
20,COc1ccc(OCCOCCN2CCc3ccccc3C2)cc1,-69.9%
21,CCCOc1ccc2oc(=O)c3c(c2c1)CCCN3C(=O)CN1CCc2ccccc2C1,-24.1%
22,CC(C)C(C(=O)NCC1CCCO1)N(Cc1ccccc1)C(=O)CNS(=O)(=O)c1ccccc1 (stereo not shown),18.4%

row,Structure (SMILES),"hERG current change (%, negative = inhibition) at 10uM"
1,Cn1nnc2ccccc2c1=O,12.5%
2,Cc1cccc(CCNc2nc3ccc(C)cc3n3cnnc23)c1,17.3%
3,CCN1C(=O)N[C@@H](c2cccs2)C(C(=O)OC)=C1C,10.2%
4,c1ccc(-c2nnc(C(c3ccccc3)c3ccccc3)o2)cc1,6.86%
5,CC(C)CN(C(=O)CCC(=O)OCc1ccc(Cl)cc1Cl)c1c(N)n(CC(C)C)c(=O)[nH]c1=O,-47.3%
6,CCN(CC(=O)NCc1ccc(Cl)cc1)C(=O)CSc1ccc(Br)cc1,-79.2%
7,CCOC(=O)C1CCCN(c2nc3ccccc3nc2C(C#N)C(=O)OCC)C1 (stereo not shown),-14%
8,COc1cc(Cc2ccc(N)c(OC)c2)ccc1N,11.1%
9,COc1ccc(-c2nnc(-c3cc4c(ccc5ccccc54)oc3=O)o2)cc1,-8.75%
10,Cn1nc([N+](=O)[O-])nc1N1CCOCC1,23.7%
11,COc1ccc(S(N)(=O)=O)cc1C(=O)NCCCN1CCN(c2cccc(Cl)c2)CC1.CS(=O)(=O)O,-23.9%
12,Cc1cc(OCc2cc(C(=O)N(C)CC3CCOCC3)no2)cc(C)c1Cl,-69%
13,O=C(CNC(=O)c1ccc(Br)cc1)NCCc1nc2ccccc2[nH]1,-6.76%
14,O=C(C1CCN(c2ncnc3c2nc2n3CCCCC2)CC1)N1CCN(c2cccc(Cl)c2)CC1,-36.7%
15,CCc1ccc(NC(=O)CS(=O)CC(=O)NC(C)CCc2ccco2)cc1 (stereo not shown),9.65%
16,Cc1cccc(N2CCN(C(=O)Cn3nc(Cc4ccncc4)c4ccccc4c3=O)CC2)c1C,-61.3%
17,Cc1c(N(C)C)c(=O)n(-c2ccccc2)n1C,19.1%
18,O=C(CCc1nnc(CCCCc2ccccc2)o1)NCCCc1cccnc1,-14.8%
19,CC(C)c1ccc(OCc2cccc(C(=O)N/N=C/c3cccnc3)c2)cc1,-5.29%
20,CC(=O)NC1(c2cccc(F)c2)CCN(C(=O)Nc2ccc(C#N)cc2)CC1,-13.8%
21,O=[N+]([O-])c1ccc(Cl)cc1,10.9%
22,CCn1c(CN2CCN(C(=O)c3ccco3)CC2)nc2c1c(=O)n(C)c(=O)n2C,-16.4%

# Source: publication PMC4336329 (PLoS ONE, 2015)
